Among the data in PubChem BioAssay (Tox21) are Potency and outcome values, retold here.

The nature of assay [1]: qHTS assay to identify small molecule agonists of the peroxisome proliferator-activated receptor delta (PPARd) signaling pathway - cell viability counter screen (AID 743211). Also: nearly all actives have a fitted effect of over 55% in size. Also: potency is read from the fitted curve at half-maximal effect. The method, boiled down:
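Viability of GeneBLAzer PPARd UAS-bla HEK293H cells was assessed after 17 h compound incubation at 37C, using CellTiter-Glo reagent added after the reporter read and luminescence recorded 30 min later.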
Background: Quantitative high-throughput screening tests each substance at several concentrations.

Assay [2] is described as follows: qHTS assay to identify small molecule antagonists of the peroxisome proliferator-activated receptor delta (PPARd) signaling pathway - cell viability counter screen (AID 743213). Also: nearly all actives have a fitted effect of over 50% in size. Also: potency is read from the fitted curve at half-maximal effect. The method, boiled down: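 Luminescence from CellTiter-Glo, added after the bla read and incubated 30 min at room temperature, gives viability of HEK293H PPARd-bla cells exposed to compounds for 17 h at 37 C with 300 nM L165041.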

Assay [3] is described as follows: qHTS assay to identify small molecule antagonists of the farnesoid-X-receptor (FXR) signaling pathway - cell viability counter screen (AID 743221; active = well fitted cell-killing curve with a large enough effect in the repeat runs, not every such curve was filed as active; also: nearly all actives have a fitted effect of over 50% in size; also: potency is read from the fitted curve at half-maximal effect). The method, boiled down:
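Quantitative HTS of the Tox21 10K library run in parallel with the beta-lactamase reporter read. HEK 293T cells carrying a UAS-driven bla reporter got compound and 50 uM CDCA (final) for 16 h; ATP-based luminescence followed.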

For assay [4], the target named is Vitamin D3 receptor (Homo sapiens) (UniProt P11473). Kind of assay: qHTS assay to identify small molecule agonists of the vitamin D receptor (VDR) signaling pathway (AID 743222; calls by dose curve). A digest of the protocol: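 Tox21 cell reporter format: VDR-bla line, 16 h compound exposure in 5% CO2 at 37C, then fluorescence intensity after 2 h with LiveBLAzer B/G FRET substrate.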
Sequence of Vitamin D3 receptor (Homo sapiens) (P11473 whole entry, looked up): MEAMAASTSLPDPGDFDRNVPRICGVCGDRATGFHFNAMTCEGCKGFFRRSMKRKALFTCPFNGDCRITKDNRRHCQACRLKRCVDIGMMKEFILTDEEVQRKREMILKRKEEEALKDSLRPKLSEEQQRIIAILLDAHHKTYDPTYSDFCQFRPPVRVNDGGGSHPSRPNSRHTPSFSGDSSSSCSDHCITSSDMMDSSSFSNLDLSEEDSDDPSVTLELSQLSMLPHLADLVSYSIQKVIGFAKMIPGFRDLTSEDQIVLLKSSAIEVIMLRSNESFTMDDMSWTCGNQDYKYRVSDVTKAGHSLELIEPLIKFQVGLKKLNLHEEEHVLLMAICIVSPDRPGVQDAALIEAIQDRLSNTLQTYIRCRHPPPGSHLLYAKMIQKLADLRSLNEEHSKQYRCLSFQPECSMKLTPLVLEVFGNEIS

Assay [5] in a line: qHTS assay to identify small molecule agonists of the vitamin D receptor (VDR) signaling pathway - cell viability counter screen (AID 743224). Also: nearly all actives have a fitted effect of over 50% in size. Also: potency is read from the fitted curve at half-maximal effect. A digest of the protocol: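 CellTiter-Glo viability readout on VDR-bla cells, measured after 16 h of compound treatment at 37C in the same wells.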
Assay [6] can be described thus: qHTS assay to identify small molecule antagonists of the vitamin D receptor (VDR) signaling pathway - cell viability counter screen (AID 743225). Also: nearly all actives have a fitted effect of over 50% in size. Also: potency is read from the fitted curve at half-maximal effect. The method, boiled down:
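Cells (VDR-UAS-bla HEK 293T) are plated, rested 4 h at 37C, dosed with compound and 3 nM final 1-alpha,25-dihydroxy vitamin D3, and incubated 16 h. Viability is taken from CellTiter-Glo luminescence in the reporter wells.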

The nature of assay [7]: qHTS assay to identify small molecule agonists of the NFkB signaling pathway - cell viability counter screen (AID 1159515; calls by dose curve; also: nearly all actives have a fitted effect of over 55% in size; also: potency is read from the fitted curve at half-maximal effect). The method, boiled down: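 Tox21 library compounds were tested for cytotoxicity against NFkB-bla ME-180 cells during a 5 hr exposure at 37 C. CellTiter-Glo luminescence served as the viability read-out.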
Assay [8] can be described thus: qHTS assay to identify small molecule agonists of the endoplasmic reticulum stress response signaling pathway (AID 1159516; active = well fitted activation curve with a large enough effect in the signal ratio in the repeat runs, not every such curve was filed as active; the % refers to the signal ratio). The method, boiled down: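 Fluorescence at 460 and 530 nm (405 nm excitation) reports beta-lactamase from an ER stress response element in HeLa cells treated 5 hr at 37 C.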
Assay [9] is described as follows: qHTS assay to identify small molecule agonists of the endoplasmic reticulum stress response signaling pathway - cell viability counter screen (AID 1159517; calls by dose curve; also: nearly all actives have a fitted effect of over 50% in size; also: potency is read from the fitted curve at half-maximal effect). A digest of the protocol: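 ESRE-bla HeLa cells (1,500/well) were plated overnight at 37 C and exposed to compounds for 5 hr. After the 2 hr beta-lactamase substrate read, CellTiter-Glo went into the same wells, and luminescence was read after 30 min at room temperature.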

Assay [10] in a line: qHTS assay to identify small molecule antagonists of the retinoid-related orphan receptor gamma (ROR-gamma) signaling pathway - cell viability counter screen (AID 1159520). Also: nearly all actives have a fitted effect of over 50% in size. Also: potency is read from the fitted curve at half-maximal effect. The method, boiled down:
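Cytotoxicity was read from cellular ATP (CellTiter-Glo luminescence) after 16 hr at 37 C with 1 uM doxycycline induction. The inducer was added 2 hr after compound transfer to Tet-on ROR gamma CHO cells.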

The nature of assay [11]: qHTS assay to identify small molecule agonists of the AP-1 signaling pathway - cell viability counter screen (AID 1159525; calls by dose curve; also: nearly all actives have a fitted effect of over 55% in size). A digest of the protocol:
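Intracellular ATP by Cell Titer Glo luminescence (30 min, RT) in the same ME-180 AP-1-bla wells after the 5 h compound exposure at 37 °C. Normalised to tetra n-octyl ammonium bromide and DMSO controls.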

Assay [12] is described as follows: qHTS assay to identify small molecule agonists of the AP-1 signaling pathway (AID 1159526; calls by dose curve).
Assay [13] deals with Peroxisome proliferator-activated receptor delta (Homo sapiens) (UniProt Q03181). The assay can be described thus: qHTS assay to identify small molecule agonists of the peroxisome proliferator-activated receptor delta (PPARd) signaling pathway (AID 743212; calls by dose curve;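 also: HEK293H cells with PPARd UAS beta-lactamase reporter GeneBLAzer system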). A digest of the protocol:
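Beta-lactamase reporter readout: a ratiometric FRET signal from the LiveBLAzer substrate after 2 h at room temperature. Compound exposure at 37 °C in PPARδ-bla HEK293H cells driven by an upstream activator sequence.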

Assay [14] has the same target. Kind of assay: qHTS assay to identify small molecule antagonists of the peroxisome proliferator-activated receptor delta (PPARd) signaling pathway (AID 743215; active = well fitted inhibition curve with a large enough effect in the signal ratio in the repeat runs, not every such curve was filed as active; the % refers to the signal ratio;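 also: cells stimulated with agonist L165041 at 300 nM final during compound exposure; series mostly up to about 62 µM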). A digest of the protocol:
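Here, a reporter line (HEK293H, beta-lactamase under a UAS) measures PPARd signaling. Compounds are tested against agonist L165041 at 300 nM final concentration over 17 h at 37 C, with fluorescence read after substrate.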

The target in assay [15] is Bile acid receptor (Homo sapiens) (UniProt Q96RI1). The assay can be described thus: qHTS assay to identify small molecule antagonists of the farnesoid-X-receptor (FXR) signaling pathway (AID 743217; active = well fitted inhibition curve with a large enough effect in the signal ratio in the repeat runs, not every such curve was filed as active; the % refers to the signal ratio). The method, boiled down:
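Test compounds are pin-transferred onto FXR-bla HEK 293T cells, then chenodeoxycholic acid is added at 50 uM final. After 16 h at 37 °C, LiveBLAzer B/G substrate is applied for 2 h at room temperature and fluorescence read.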

The nature of assay [16]: qHTS assay to identify small molecule agonists of the farnesoid-X-receptor (FXR) signaling pathway - cell viability counter screen (AID 743218). Also: nearly all actives have a fitted effect of over 45% in size. Also: potency is read from the fitted curve at half-maximal effect. The method, boiled down:
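Quantitative HTS counter screen measuring ATP-based viability via CellTiter-Glo luminescence in HEK 293T cells carrying a UAS-driven beta-lactamase reporter, after 16 h compound exposure at 37 C.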

Assay [17] concerns the target Bile acid receptor (Homo sapiens) (UniProt Q96RI1). The assay can be described thus: qHTS assay to identify small molecule agonists of the farnesoid-X-receptor (FXR) signaling pathway (AID 743220; active = well fitted activation curve with a large enough effect in the signal ratio in the repeat runs, not every such curve was filed as active; the % refers to the signal ratio). The method, boiled down: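 FXR-UAS-bla HEK 293T cells carrying a UAS-driven beta-lactamase reporter were plated for 5 h at 37C/5% CO2, then exposed to DMSO-dissolved Tox21 10K compounds for 16 h at 37C. A LiveBLAzer B/G FRET substrate was loaded for 2 h at room temperature before fluorescence reading.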

Assay [18] deals with Vitamin D3 receptor (Homo sapiens) (UniProt P11473). The assay can be described thus: qHTS assay to identify small molecule antagonists of the vitamin D receptor (VDR) signaling pathway (AID 743223; active = well fitted inhibition curve with a large enough effect in the signal ratio in the repeat runs, not every such curve was filed as active; the % refers to the signal ratio). The method, boiled down:
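Fluorescence from LiveBLAzer B/G FRET substrate, read after 2 h at room temperature, reflects beta-lactamase reporter activity in VDR-bla cells treated 16 h at 37C with compounds and agonist 1alpha,25-dihydroxyvitamin D3 (3 nM final).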

Assay [19] concerns the target Nuclear receptor ROR-gamma (Homo sapiens) (UniProt P51449). The assay can be described thus: qHTS assay to identify small molecule antagonists of the retinoid-related orphan receptor gamma (ROR-gamma) signaling pathway (AID 1159521; also: nearly all actives have a fitted effect of over 50% in size; also: potency is read from the fitted curve at half-maximal effect). A digest of the protocol:
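RORγ antagonism is scored from reduced reporter luminescence in Tet-on CHO cells. Induction used 1 uM final doxycycline hyclate for 16 h at 37 C, following a 2 h compound exposure.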

Assay [20] deals with Retinoic acid receptor RXR-alpha (Homo sapiens) (UniProt P19793). Kind of assay: qHTS assay to identify small molecule agonists of the RXR signaling pathway (AID 1159527; calls by dose curve; also: nearly all actives have a fitted effect of over 35% in size). The method, boiled down: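 qHTS of the Tox21 10K library in GeneBLAzer RXR-alpha HEK 293T cells carrying a beta-lactamase reporter […]; 16 hr treatment, 9-cis retinoic acid as agonist control, FRET read-out.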
Sequence of Retinoic acid receptor RXR-alpha (Homo sapiens) (P19793 whole entry, looked up): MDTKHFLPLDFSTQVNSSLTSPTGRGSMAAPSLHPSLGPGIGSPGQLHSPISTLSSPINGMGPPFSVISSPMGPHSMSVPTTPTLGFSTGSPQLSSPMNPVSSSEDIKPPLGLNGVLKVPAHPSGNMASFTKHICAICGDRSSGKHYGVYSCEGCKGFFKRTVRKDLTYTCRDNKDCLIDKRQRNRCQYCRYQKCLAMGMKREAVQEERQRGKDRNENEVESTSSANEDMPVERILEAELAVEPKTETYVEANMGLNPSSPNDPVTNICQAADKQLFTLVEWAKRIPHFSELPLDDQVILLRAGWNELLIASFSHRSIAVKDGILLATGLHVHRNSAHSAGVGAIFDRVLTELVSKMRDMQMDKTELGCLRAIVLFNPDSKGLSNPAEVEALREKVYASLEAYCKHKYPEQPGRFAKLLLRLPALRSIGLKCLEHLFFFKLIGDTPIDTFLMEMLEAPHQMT

Several values for one entry are separate records, joined by “and”; a condition that tells them apart may be missing. Equal values may be shown once. Results filed as inconclusive are left out. Some structures have more than one record in an assay (separate samples or runs), and their calls can disagree. Activity calls are given as the source filed them. Unless noted, calls follow the shape of the dose curve; as a rule, active = well fitted curve in the direction sought with a large enough effect in the repeat runs; inconclusive = weak or mixed curves; inactive = no such curve, though single readings can be large; an effect the other way counts as inactive or inconclusive.

Sequence of Bile acid receptor (Homo sapiens) (Q96RI1 whole entry, looked up): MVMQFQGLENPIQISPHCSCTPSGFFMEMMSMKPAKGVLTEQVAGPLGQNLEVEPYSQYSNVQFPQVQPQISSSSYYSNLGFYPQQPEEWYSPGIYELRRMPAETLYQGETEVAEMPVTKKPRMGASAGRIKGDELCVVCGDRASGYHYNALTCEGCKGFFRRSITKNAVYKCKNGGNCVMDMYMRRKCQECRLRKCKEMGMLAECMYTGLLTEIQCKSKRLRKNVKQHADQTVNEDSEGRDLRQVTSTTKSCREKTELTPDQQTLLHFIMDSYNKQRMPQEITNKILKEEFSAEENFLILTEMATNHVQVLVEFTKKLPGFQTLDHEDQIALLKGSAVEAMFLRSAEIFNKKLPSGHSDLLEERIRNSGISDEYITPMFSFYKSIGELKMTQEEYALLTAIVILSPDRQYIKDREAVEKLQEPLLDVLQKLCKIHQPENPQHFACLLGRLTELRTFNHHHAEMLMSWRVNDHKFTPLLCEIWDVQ
Sequence of Peroxisome proliferator-activated receptor delta (Homo sapiens) (Q03181 whole entry, looked up): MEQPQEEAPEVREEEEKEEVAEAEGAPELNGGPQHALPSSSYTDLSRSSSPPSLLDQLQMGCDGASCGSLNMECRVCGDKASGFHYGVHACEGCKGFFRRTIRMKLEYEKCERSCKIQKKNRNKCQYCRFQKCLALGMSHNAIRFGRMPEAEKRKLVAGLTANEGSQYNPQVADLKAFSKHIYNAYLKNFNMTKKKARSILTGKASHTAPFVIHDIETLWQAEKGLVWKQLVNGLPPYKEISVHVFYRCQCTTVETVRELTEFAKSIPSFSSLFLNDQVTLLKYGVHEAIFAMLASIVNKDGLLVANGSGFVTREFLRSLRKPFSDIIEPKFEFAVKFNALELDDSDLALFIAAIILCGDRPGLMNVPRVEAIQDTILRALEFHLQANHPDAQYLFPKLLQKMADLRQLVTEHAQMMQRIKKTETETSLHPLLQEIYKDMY

On to `O=[N+]([O-])c1ccc(Nc2ccccc2)cc1`, for which the Potency entry in [1] was “inactive and 49 µM (active)”; in assay [6], “inactive and 49 µM (active)”; in [7], “inactive and 43.6 µM (active)”; in assay [9] it was “inactive and 54.9 µM (active)”. For the same compound, the Potency entry in assay [2], in [3], in assay [5], in assay [8], in assay [10] and in [11] was “inactive” each time. For the same compound, the outcome in assay [4] and in assay [12] was inactive.

`CC(C)=CC1C(C(=O)OCc2cccc(Oc3ccccc3)c2)C1(C)C` (configuration not stated): the Potency entry in assay [1], in assay [13], in assay [2], in assay [14], in assay [15] and in [16] was “inactive” in each case. Moreover, the Potency result in assay [17], in assay [3], in assay [18], in assay [5], in assay [6] and in [7] was “inactive” throughout. Further, the Potency entry in assay [8], in assay [9], in [10], in [19] and in assay [11] was “inactive” throughout. Also, the compound was called inactive in assay [4] and in [12].

With `O=C(O)CF`, the Potency result in [1], in assay [2], in [3], in assay [18], in assay [5] and in [6] was “inactive” throughout. The Potency result in assay [7], in [8], in assay [9], in assay [10], in assay [19] and in assay [11] was “inactive” in each case. Also, the Potency entry in [20] was “inactive”. In addition, the compound was classed as inactive in assay [4] and in assay [12].

Consider `CCC(=O)Nc1ccc(Cl)c(Cl)c1`, for which the Potency result in [1], in assay [2], in assay [16], in assay [3], in assay [18] and in [5] was “inactive” in each case. The Potency entry in assay [6], in assay [7], in [8], in assay [9], in assay [10] and in assay [11] was “inactive” in each case. In addition, the Potency result in [20] was “inactive”. Moreover, the compound was classed as inactive in [4] and in [12].

Take `CCCCCCCCCc1ccc(O)cc1`: the Potency result in [1], in assay [2], in [14], in assay [16], in [3] and in assay [18] was “inactive” throughout. Further, the Potency result in assay [6], in [7], in [8] and in [9] was “inactive” throughout. Besides, the compound was called inactive in [4]. Further, in assay [10], the Potency is 61.8 µM (active) and inactive.

With `CC(C)(O)C(=O)Nc1ccc([N+](=O)[O-])c(C(F)(F)F)c1`, the Potency entry in assay [1], in [2], in assay [16], in assay [3], in [5] and in assay [6] was “inactive” each time. Moreover, the Potency result in assay [7], in [8], in assay [9], in assay [10] and in [11] was “inactive” throughout. For the same compound, the outcome in assay [4] and in assay [12] was inactive. Also, the Potency in assay [19] is 19.7 µM (active).

Regarding `CCC[CH2][Sn]([Cl])([Cl])[CH2]CCC`, the Potency in assay [1] was 198 nM (active) and 61.6 nM (active); in [2], 556 nM (active) and 155 nM (active); in assay [16], 140 nM (active) and 24.5 nM (active); in assay [3] it was 222 nM (active) and 123 nM (active); in assay [5], 249 nM (active) and 77.6 nM (active); in assay [6] it was 1.11 µM (active) and 275 nM (active). Further, the Potency is 3.13 µM (active) and 2.45 µM (active) in assay [7]; 125 nM (active) and 38.9 nM (active) in [9]; 155 nM (active) and 122 nM (active) in assay [10]; 77.9 nM (active) and 96.9 nM (active) in [19].
